Assay outcomes (PubChem BioAssay)
Cl transport mod: KCC2 cotransporter modulators, thallium flux, primary screen, cell-based, HEK293 KCC2, FluoZin-2 fluorescence, MLSMR | hit rate 2.2% among 190,000 | Solute carrier family 12 member 5 (Homo sapiens), Q9H2X9 | B-score of Tl+ flux slope (higher = more flux/activation; lower = inhibition) at 10 µM | KCC2 cells, thallium flux FluoZin-2 fluorescence;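 active means thallium flux slope and its plate-corrected score both differing from the plate sample mean at a set confidence after two filtering rounds, in either direction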;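 further: slope of fluorescence scaled to starting intensity during 10 to 20 s after thallium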
Target sequence (Q9H2X9 whole entry, looked up): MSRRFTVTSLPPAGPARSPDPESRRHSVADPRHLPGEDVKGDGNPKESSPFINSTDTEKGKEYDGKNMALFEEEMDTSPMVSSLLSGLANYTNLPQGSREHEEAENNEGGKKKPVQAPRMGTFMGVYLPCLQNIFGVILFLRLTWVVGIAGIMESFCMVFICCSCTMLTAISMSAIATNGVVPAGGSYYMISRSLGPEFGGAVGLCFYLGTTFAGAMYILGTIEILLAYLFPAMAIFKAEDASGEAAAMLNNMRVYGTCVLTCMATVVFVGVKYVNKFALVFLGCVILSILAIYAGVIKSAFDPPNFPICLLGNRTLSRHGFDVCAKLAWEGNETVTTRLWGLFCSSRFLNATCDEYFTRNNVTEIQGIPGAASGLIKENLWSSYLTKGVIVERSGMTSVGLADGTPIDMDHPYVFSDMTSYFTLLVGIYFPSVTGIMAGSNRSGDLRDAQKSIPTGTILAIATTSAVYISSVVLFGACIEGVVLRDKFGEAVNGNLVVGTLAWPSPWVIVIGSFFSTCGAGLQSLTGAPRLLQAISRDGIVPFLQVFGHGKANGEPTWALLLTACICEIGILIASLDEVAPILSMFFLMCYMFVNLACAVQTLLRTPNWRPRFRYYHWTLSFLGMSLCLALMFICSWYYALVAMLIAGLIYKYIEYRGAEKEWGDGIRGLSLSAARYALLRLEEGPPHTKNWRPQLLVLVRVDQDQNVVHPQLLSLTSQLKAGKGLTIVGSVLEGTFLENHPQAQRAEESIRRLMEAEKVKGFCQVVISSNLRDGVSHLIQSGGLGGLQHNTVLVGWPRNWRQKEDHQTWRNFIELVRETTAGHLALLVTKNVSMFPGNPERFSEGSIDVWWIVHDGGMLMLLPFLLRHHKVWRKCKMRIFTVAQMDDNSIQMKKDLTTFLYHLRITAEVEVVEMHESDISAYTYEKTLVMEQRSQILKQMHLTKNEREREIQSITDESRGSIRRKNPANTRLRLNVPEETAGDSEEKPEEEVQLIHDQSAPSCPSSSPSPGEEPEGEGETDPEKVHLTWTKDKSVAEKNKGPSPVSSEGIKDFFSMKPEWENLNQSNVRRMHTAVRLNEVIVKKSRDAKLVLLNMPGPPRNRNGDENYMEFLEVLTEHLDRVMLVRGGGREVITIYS
INS promoter inh: inhibitors of insulin promoter-driven GFP, primary screen, imaging, TRM-6 cells (human fetal islet line), eGFP reporter, cell count. reporter expression induced with tamoxifen. inhibition, % at 2 µM. hit rate 0.9% among 130,000;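 active means inhibition above the mean plus 3 SD, with well images judged a real hit on visual review, cut at about 60% in these data, passing the limit was not always enough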
Ins promoter up: insulin promoter activators in MIN6 cells, imaging, high-content screening, mouse beta cells; z-score at 5 µM; hit rate 0.3% among 190,000; MIN6 insulin promoter-GFP reporter; hits give high values;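 active means z-score above 3 at 5 µM with at least 500 cells counted in the well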
Lmaj promast: Leishmania major promastigote growth inhibition, primary screen; inhibition, % at 10 µM; Leishmania major promastigotes, resazurin fluorescence viability; AID 1063, 2008; hit rate 9% among 200,000; in the data active means inhibition above about 50%;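 further: promastigotes grown with compound for 44 hours at 28 °C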
WT yeast gro inh: growth inhibition of WT strain, primary screen, mitochondrial fusion inhibitor project, WT and mutant strains, chemical genetic; mitochondrial fusion phenotypic screen; inhibition, % at 10 µM; hit rate 2.1% among 190,000; in the data active means inhibition above about 58%; tested in S. cerevisiae
ROMK mod: ROMK potassium channel modulators, primary screen, cell-based, thallium flux, MLSMR library; B-score at 10 µM; AID 1918, 2009; ATP-sensitive inward rectifier potassium channel 1 (Homo sapiens), P48048; Tet-inducible ROMK, thallium flux fluorescence; actives lie on both sides; hit rate 2% among 130,000;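 active means signal ratio slope over the read window, or its plate-corrected B-score, at least 3 SD from the plate mean, either direction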;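 further: B-score of the F/F0 ratio slope over 7 to 12 s after thallium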
* marks the source's active call; other numbers are inactive results; ? = inconclusive; . = not tested or not shown. Most compounds without a hit are left out; they make up all but 12% or so of the library.

SMILES | Cl transport mod | INS promoter inh | Ins promoter up | Lmaj promast | WT yeast gro inh | ROMK mod
CCC12CN3CC(CC)(CN(C1)C3c1ccc([N+](=O)[O-])o1)C2=O (centres undefined) | 1.5 | -57 | 1.8 | -6 | -4 | -0.039
O=C(Nc1nnc(-c2ccncc2)o1)c1ccccc1F | 0.8 | . | 0.9 | -8 | -12 | -0.36
O=C(COC(=O)/C=C/c1ccc(Cl)cc1)NCCN1C(=O)CSC1=O | -0.1 | 50 | -0.31 | 0 | -6 | -0.43
Cc1nn(Cc2ccccc2)c2sc(C(=O)N3CCN(Cc4ccc5c(c4)OCO5)CC3)cc12 | -0.42 | -64 | -0.53 | 75* | 19 | -1.5
COc1ccc(C2C(C#N)=C(SC)NC3=C2C(=O)CC(C)(C)C3)cc1 (centres undefined) | -1.6 | . | -0.09 | 0 | 79* | 0.042
CCn1c(/C=C/N(C)c2ccccc2)[n+](CC)c2ccc(Cl)cc21 | . | -7 | ? | 100* | 15 | .
Cc1cccc(NC(=O)CSc2nnc(CNC(=O)c3ccc(S(=O)(=O)N(C)C)cc3)n2-c2cccc(C)c2)c1 | 0.051 | 29 | 0.73 | 72* | -11 | -0.38
COc1ccccc1CNC(=O)CN(Cc1ccc(Cl)cc1)S(C)(=O)=O | . | . | 0.15 | 7 | 1 | 0.73
CC1CCCC(C)N1/N=C/C=C/c1ccccc1[N+](=O)[O-] (centres undefined) | 0.79 | . | -0.32 | 10 | -5 | -1.1
Cc1cccc(NCCC#N)c1 | 0.53 | 36 | . | -6 | 7 | 0.81
Cc1ccnc(Sc2ccc([N+](=O)[O-])cc2[N+](=O)[O-])n1 | 0.18 | 50 | 0.57 | 100* | 14 | -0.62
COc1ccc(Nc2nnc(-c3ccccc3)c3ccccc23)cc1C(=O)N1CCCCC1 | -1.6 | 19 | 0.23 | 26 | -6 | .
CC1=CC(C)(C)N2C(=O)C3(C(C#N)=C(N)Oc4cc(C)oc(=O)c43)c3cc(C)cc1c32 (centres undefined) | 0.54 | -30 | . | 91* | . | .
COc1ccc(N2C(=O)c3ccccc3NC2c2cccnc2)cc1 (centres undefined) | 0.48 | -14 | 0.14 | 59* | -2 | .
CCN(c1ccccc1)S(=O)(=O)c1ccc(OC)c(OC)c1 | 0.1 | . | -0.7 | -5 | -10 | -0.19
O=C(OCc1csc(Nc2ccccc2)n1)c1ccc(Cl)cc1 | 0.55 | . | -0.96 | -2 | 76* | .
CCOC(=O)C1CCCN(C/C=C/c2ccccc2[N+](=O)[O-])C1 (centres undefined) | -0.14 | . | 0.08 | 85* | 2 | -0.39
COc1cc(C(=O)OC2CC3CCC2(C)C3(C)C)ccc1OC(C)=O (centres undefined) | 0.66 | . | -0.09 | -1 | 73* | .
Cc1ccc(-c2cc(C(F)F)n3ncc(C(=O)NN4CCCCC4)c3n2)cc1 | -0.035 | . | -3.1 | 4 | -14 | 0.22
COc1ccc(NC(=O)c2cc3ccccc3o2)cc1 | -1.5 | -26 | . | -7 | 5 | .
COc1ccc(NS(=O)(=O)c2cc(NC(=O)C3CCCO3)ccc2N2CCCCC2)cc1 (centres undefined) | 0.38 | -7 | -0.87 | 14 | -4 | 0.56
CCOc1ccccc1NC(=O)C(C)CC (centres undefined) | -0.27 | . | 0.44 | -7 | -12 | .
COc1ccccc1N1CCN(Cc2ccc(OC)c(OC)c2OC)CC1 | 1.1 | . | 0.63 | 3 | 9 | -0.056
C=CCNCCCOc1ccc(Cl)cc1C(C)(C)C | 0.64 | . | -0.09 | 100* | 75* | -1.6
O=C(NCc1ccco1)C(c1ccco1)N(C(=O)Cn1nnc2ccccc21)c1ccc2c(c1)CCC2 (centres undefined) | 0.41 | -52 | . | 91* | . | .
SMILES | Cl transport mod | INS promoter inh | Ins promoter up | Lmaj promast | WT yeast gro inh | ROMK mod
O=C(Nc1ccc2c(c1)N(Cc1ccccc1)C(=O)c1ccccc1S2)NC1CC1 | -1.1 | -3 | 0.22 | 92* | -13 | 0.98
O=c1oc2ccccc2nc1/C=C(\O)c1ccccc1 | -0.32 | . | -0.11 | . | . | 0.38
Cc1c(C(=O)O)sc2nc3n(c(=O)c12)CCC3 | 0.03 | 0 | -1.5 | -9 | 13 | 0.17
CCOC(=O)c1sc2nc(CSc3ccccc3)nc(NCCN(C)C)c2c1C | -0.0086 | . | . | 93* | 26 | -1.2
O=C(O)c1cc(-c2ccccc2Cl)n[nH]1 | . | 3 | -0.24 | -6 | -2 | -0.18
Cc1ccc(NC(=O)C2CCN(S(=O)(=O)c3c(C)noc3C)CC2)cc1C | 1 | 12 | -0.01 | 99* | -6 | 0.32
O=C(CN1C(=O)C2CC=CCC2C1=O)Nc1ccc(S(=O)(=O)N2CCOCC2)cc1 (centres undefined) | 0.49 | 73* | 0.01 | 11 | -39 | -0.52
CCOc1ccc2[nH]c(=O)c(CN(C(=O)N3CCOCC3)C3CC3)cc2c1 | . | . | -0.67 | . | . | .
CCOc1ccc(C2=Nn3c(nnc3-c3ccco3)SC2)cc1 | 0.16 | 22 | -0.52 | -1 | 45 | .
COc1cc(N(C(=O)Cc2cccs2)C(C(=O)NC2CCCCC2)c2ccc(C)cc2)ccc1-n1cnnn1 (centres undefined) | 0.15 | -18 | -0.34 | 63* | 3 | 0.54
COc1cc(CNCCC2CCOC(C)(C)C2)ccc1O (centres undefined) | . | . | 0.08 | 57* | -16 | .
Cc1ccc(-c2csc(N(CC3CCCO3)C(=O)c3ccco3)n2)cc1 (centres undefined) | -0.38 | -33 | 0.12 | 76* | 69* | -0.12
COc1ccc(CCN(C(=O)c2cccc(F)c2)C2CC(=O)N(c3ccccc3)C2=O)cc1 (centres undefined) | 0.051 | -29 | -0.27 | -2 | -5 | -0.4
O=C(CN=C1NS(=O)(=O)c2ccccc21)OCC(=O)c1ccccc1 | 0.96 | . | 0.38 | . | . | .
CC(=O)c1ccc(NC(=O)Cn2nc(C)cc2C)cc1 | . | 12 | -0.49 | -4 | 12 | -0.13
CCCCN(CCCC)S(=O)(=O)c1ccc(NC(=O)c2ccc([N+](=O)[O-])cc2Cl)cc1 | 0 | 30 | -0.91 | 100* | 23 | -0.085
O=C(Nc1ccccc1C(=O)N/N=C/c1ccco1)c1ccccc1 | 7.8* | 41 | 0.12 | 20 | 19 | 0.2
O=C(NNc1c2ccccc2nc2ccccc12)c1ccccc1O | 1.5 | . | -0.91 | 21 | 27 | 0.22
CCCN(CC(=O)Nc1ccccc1Br)CC(=O)Nc1ccc(F)c(F)c1F | -1.6 | -112 | 1.5 | 9 | 3 | -0.13
FC(F)(F)c1ccc2c(c1)NCC1CCCN21 (centres undefined) | 0.66 | . | 0.17 | 5 | 11 | 0.12
O=S(=O)(c1cccc(F)c1)N1CCN(Cc2ccc3c(c2)OCO3)CC1 | . | -71 | -1.4 | 74* | 12 | -0.92
CCc1ccccc1NC(=O)NC1CCCCC1 | 0.92 | -6 | . | 5 | -2 | -0.41
CS(=O)(=O)N(CC(=O)NCc1ccco1)c1cc(C(F)(F)F)ccc1Cl | 1.4 | -9 | 0.63 | -4 | 8 | .
O=C(N/N=C\c1ccc(-c2ccc([N+](=O)[O-])cc2)o1)C1COc2ccccc2O1 (centres undefined) | -0.41 | -48 | 0.44 | 96* | 18 | .
Cc1ccccc1N1C(=O)C2C3CC(=O)C(c4ccccc43)C2C1=O (centres undefined) | 0.55 | -13 | . | -4 | -8 | -1.2
Cc1cc(C)n2nc(SCC(=O)N/N=C/c3ccccn3)nc2n1 | 0.23 | . | 0.2 | -6 | -11 | 0.95
